Bioassay records deposited in PubChem BioAssay by National Center for Advancing Translational Sciences (NCATS).
NS1 function inh: blocks influenza NS1 protein function. Potency, µM (top dose mostly 46.1 µM), for the others: at the highest dose activity, positive = more growth. actives 0.4% (n = 270,000); calls by dose curve; further: actives are rising curves; nearly all actives have a fitted effect of over 50% in size
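Read-out: OD600 growth recovery of NS1-expressing budding yeast. Cells grown overnight at 30C in -URA glucose medium, washed, resuspended and diluted 1:100 in 2% galactose assay medium, pH 6.0. Same strain lacking NS1 served as positive control.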
Pf growth 96h: P. falciparum growth inhibition at 96 hours; P. falciparum luciferase reporter growth, 96 h; Potency, µM (titrated, usually from 28.7 µM), for the others: at the top dose activity change, negative = inhibition, hits mostly inhibitors; actives 6.9% (n = 320,000); AID 504834; further: on the % scale 0 is the no-effect control and ±100 the full control effect
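Plates of compound plus infected erythrocytes (2% hematocrit, 0.05% parasitemia final) incubate 96 hours, 37 C, 5% CO2. Detection reagent added; reduced luminescence from the parasites' luciferase reporter flags inhibition.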
SARS PLP yeast: inhibitors of SARS-CoV papain-like protease in yeast; S. cerevisiae expressing SARS-CoV PLpro, growth rescue; actives 0.19% (n = 330,000); Potency, µM (top dose mostly 32.9 µM), inactives show at the highest dose activity, positive = growth rescue, actives largely listed as activators; calls by dose curve; further: 0% is about no effect; nearly all actives have a fitted effect of over 55% in size
HCV inh: blocks hepatitis C virus. Huh7.5.1 HCVcc-Cre infection, luciferase reporter, 44 h. Potency, µM (highest dose often 41.8 µM), without a hit: top-dose activity change, negative = inhibition, hits mostly inhibitors. actives 3.4% (n = 340,000); further: on the % scale 0 is the no-effect control and ±100 the full control effect
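Seed cells (1,000/well) for 4 h; treat with compound and infect with HCVcc-Cre, moi about 0.5. Incubate 44 h, then detect luciferase activity.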
AMA1 RON2 block: inhibitors of Plasmodium falciparum AMA1-RON2 interaction | AlphaScreen AMA1-biotinylated RON2 peptide binding | Potency, µM (titrated, usually from 58.2 µM), without a hit: top-dose activity change, negative = inhibition, usual class: inhibitors | actives 0.2% (n = 360,000) | AID 720542;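 further: 0% = vehicle wells and -100% = peptide control; nearly all actives have a fitted effect of over 45% in size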
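AMA1 (3D7) with his tag at 25 nM final met compounds first, then biotinylated RON2 peptide at 25 nM; detection used donor plus acceptor beads, 10 µg/mL apiece, read by AlphaScreen after 30 min at room temperature.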
Pf growth 48h: P. falciparum growth inhibition at 48 hours (one generation); Potency, µM (highest dose often 28.7 µM), inactives show at the highest dose activity change, negative = inhibition, hits mostly inhibitors; AID 504832; P. falciparum luciferase growth in erythrocytes, 48 h; actives 5.9% (n = 310,000); further: on the % scale 0 is the no-effect control and ±100 the full control effect
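Firefly luciferase activity from engineered P. falciparum reports growth; inhibitors lower the luminescent signal. Cultures contained 2% hematocrit erythrocytes at 0.1% final parasitemia.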
* = called active by the depositor; ? = inconclusive; / = no result shown; [ ] = another dose, or the depositor's remark. Only some compounds are listed: those with a hit (about 12% of all), similar ones and a draw of the others. Unless noted, the call rests on the fitted dose curve; in most records, active means well fitted curve in the direction sought with a large enough effect; inconclusive means small, poorly fitted or top-dose-only effect, or another doubt; inactive means no such curve, though single readings can be large; an effect the other way counts as inactive or inconclusive. Potency means the concentration at half of the fitted maximal effect.

SMILES	NS1 function inh	Pf growth 96h	SARS PLP yeast	HCV inh	AMA1 RON2 block	Pf growth 48h
CCc1ccccc1S(=O)(=O)Cc1ccc(C(=O)N2CCN(c3ccccc3OC)CC2)o1	-46%	?	-6%	?	3%	/
O=C(c1cc(COc2ccc3ncccc3c2)on1)N1CCCC(O)C1 (stereo unspecified)	3%	?	-1%	?	6%	49%
Nn1c(SCC(=O)Nc2ccc(S(N)(=O)=O)cc2)nnc1-c1ccco1	-6%	13µM*	-7%	29%	51%	-19%
CCOC(=O)c1c(C)n(S(=O)(=O)c2ccc(C)cc2)c2ccc(O)c(C(=O)O)c12	?	0%	7%	6%	-16%	-11%
CCN(Cc1nc2ccccc2c(=O)[nH]1)C(=O)C1CC(=O)N(c2cccc3ccccc23)C1 (stereo unspecified)	/	?	2%	-13%	113%	10µM*
COc1ccc(/C(C)=N/NC(=O)C(NC(=O)c2ccccc2)c2n[nH]c(=O)c3ccccc23)c(OC)c1 (stereo unspecified)	2%	-28%	-2%	27%	-3%	?
CCn1cc(C(=O)O)c(=O)c2cc(F)c(N/N=C/c3ccccc3[N+](=O)[O-])cc21	2%	6%	-16%	3%	24%	6%
CCOC(=O)c1sc(NC(=O)c2cccc(S(=O)(=O)N3CCc4ccccc43)c2)c(C#N)c1C	3%	18%	-1%	10µM*	-4%	?
O=C(Cc1c(C(=O)O)[nH]c2ccccc12)Nc1ccc2c(c1)OCO2	13%	13µM*	0%	13%	-11%	?
CCn1cc(/C=N/N=C2\CCC3C4CCc5cc(O)ccc5C4CC[C@]23C)c(C)n1 (stereo partly specified)	1%	1.7µM*	-7%	-14%	-4%	/
O=C(Nc1ccc(C(=O)N2CCCC2)cc1)Nc1ccc(Cl)cc1Cl	5%	-5%	-1%	?	16%	16%
CC1CCCN(C(=O)c2ccc(S(=O)(=O)N3CCC(c4nc5ccccc5s4)CC3)cc2)C1 (stereo unspecified)	/	/	/	10µM*	4%	/
COc1ccc(C(=O)NCC(c2cccs2)N2CCc3ccccc32)c(OC)c1 (stereo unspecified)	/	5.2µM*	0%	?	-18%	10µM*
CCOC(=O)C(CC)Sc1nc2c(c(=O)[nH]c(=O)n2C)n1CCc1ccccc1 (stereo unspecified)	-12%	12µM*	5%	-5%	-20%	10µM*
COc1cccc(-c2nc(NCc3ccco3)c3ccccc3n2)c1O	15%	?	8%	?	9%	?
COc1ccc(S(=O)(=O)NCC(=O)NCCc2ccc(OC)c(OC)c2)cc1	/	/	/	-5%	8%	/
CC(C)C(NC(=O)c1ccccc1)C(=O)N/N=C\c1ccco1 (stereo unspecified)	12%	2%	-6%	18%	0%	4%
COc1cccc2[nH]c3c(N4CCc5ccccc5C4)ncnc3c12	-3%	?	1%	11µM*	-11%	?
COC(=O)[C@]1(C)N[C@H](CN(C)C(=O)Nc2ccc(C)cc2)[C@@H]2C(=O)N(C)C(=O)[C@@H]21	/	/	1%	1µM*	3%	/
COc1ccc(/C=N/N=C/c2ccc(OC)c(OC)c2)cc1OC	8%	117%	0%	-3%	-6%	3.7µM*
COc1ccccc1C(=O)Nc1ccc(S(=O)(=O)N2CCOCC2)cc1	-9%	18%	-8%	8%	10%	-21%
COc1ccc(OC)c(S(=O)(=O)N/N=C\c2ccc3c(c2)OCO3)c1	-8%	-31%	2%	-2%	-8%	61%
CC(C)CC(O)C1CCN(C(=O)CCc2nnc(-c3ccccc3)o2)CC1 (stereo unspecified)	10%	-9%	0%	8%	0%	16%
COc1ccc(N2CCN(C(=O)c3cn(CC4CCCCC4)nn3)CC2)cc1	-19%	?	4%	?	-5%	0%
c1ccc(CCN2CCOCC2)nc1	-3%	/	/	/	/	/
SMILES	NS1 function inh	Pf growth 96h	SARS PLP yeast	HCV inh	AMA1 RON2 block	Pf growth 48h
Cn1c2ccccc2c2cc(/C=N/NC(=O)c3cc(O)ccc3O)ccc21	10%	?	-6%	10µM*	-28%	?
Nc1c(C(=O)NCCN2CCOCC2)c2nc3ccccc3nc2n1-c1ccc2c(c1)OCO2	-23%	2.9µM*	6%	2%	6%	?
CCOc1cccc(NC(=O)c2cccc(F)c2)c1	-32%	4%	0%	-8%	-2%	27%
CCCn1c2c(c(O)c(C(=O)Nc3ncccc3C)c1=O)CCCC2	-138%	-1%	-5%	11µM*	36%	10%
CC(C)(C)CC(=O)Nc1nnc(SCC(=O)N2CCCCC2)s1	-2%	-14%	1%	3%	12%	-15%
O=C1Cc2cc([N+](=O)[O-])ccc2N1c1c(Cl)cccc1Cl	16%	16%	-3%	-1%	6%	4.7µM*
CCOc1ccc(CCNS(=O)(=O)c2cc3c(cc2C)NC(=O)CO3)cc1OCC	-3%	?	-3%	-25%	4%	-5%
Cc1csc(NC(=O)CSc2nc3[nH]c(=O)cc(O)c3s2)n1	/	/	/	10µM*	-5%	/
CC(C)c1ccccc1OCCCCCNCCO	?	4.1µM*	2%	?	8%	4.1µM*
O=C(NCc1ccc(F)cc1)C1CCN(S(=O)(=O)c2ccc(Br)s2)CC1	-3%	?	-2%	?	2%	9.3µM*
CCc1ccc(-c2cc(C)no2)cc1S(=O)(=O)N1CCN(c2ccc(C(C)=O)cc2)CC1	-3%	-1%	-4%	6.3µM*	0%	?
Cc1cc(C)c2c(CN3CCN(C/C=C/c4ccccc4)CC3)cc(=O)oc2c1	-45%	7.4µM*	-1%	?	-25%	9.3µM*
CC(=O)NC(CC(=O)NC(C)c1ccc(Cl)cc1Cl)c1ccccc1 (stereo unspecified)	/	8%	0%	10%	9%	-18%
CC(=O)NC(=S)Nc1ccccc1C(=O)NC1CCCCC1	8%	8.3µM*	-3%	2%	9%	-30%
Cc1cccc(Oc2ccccc2NC(=O)C2=COCCO2)c1	/	-28%	-2%	-2%	6%	?
CC(C)c1oc(=O)cc2c1[C@@H](O)[C@H]1OC(=O)[C@@]3(C)C[C@@H](O)[C@@H](O)[C@@]2(C)C13 (stereo partly specified)	17%	1µM*	4%	?	1%	1.5µM*
COc1ccccc1N(CC(O)CN1CCCCC1)S(=O)(=O)c1ccc(C)cc1 (stereo unspecified)	-9%	?	-1%	5%	-7%	-15%
CC(=O)OC1=CC2=CC[C@H]3[C@H]4CCC(=O)[C@@]4(C)CC(=O)[C@]3(S)[C@]2(C)CC1	0%	/	/	/	/	/
